Most compounds without a hit are left out; they make up all but 1.4% or so of the library.
SARS 3CLpro inh – SARS-CoV 3CLpro protease inhibition. 290,000 tested, 0.14% active. inhibition, % at 6 µM. recombinant SARS-CoV 3CLpro, quenched FRET peptide cleavage; in the data active = inhibition above about 12%
MazEF act – MazEF (E. coli) toxin RNase activation; P0AE70; FAM/BHQ RNA-DNA oligo cleavage fluorescence, 5 h; activation, % at 20 µM; 350,000 tested, 0.32% active; AID 504720; in the data active = activation above about 50%
Target sequence (P0AE70 whole entry, looked up): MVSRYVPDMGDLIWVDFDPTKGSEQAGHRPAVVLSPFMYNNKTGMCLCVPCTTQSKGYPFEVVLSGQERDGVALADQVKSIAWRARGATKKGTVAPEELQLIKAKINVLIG
VHR inh abs – blocks human VHR1 dual specificity phosphatase. recombinant VHR phosphatase, pNPP absorbance. inhibition, % at 13.3 µM. 290,000 tested, 0.52% active. AID 1654; in the data active = inhibition above about 50%
Target sequence (P51452 whole entry, looked up): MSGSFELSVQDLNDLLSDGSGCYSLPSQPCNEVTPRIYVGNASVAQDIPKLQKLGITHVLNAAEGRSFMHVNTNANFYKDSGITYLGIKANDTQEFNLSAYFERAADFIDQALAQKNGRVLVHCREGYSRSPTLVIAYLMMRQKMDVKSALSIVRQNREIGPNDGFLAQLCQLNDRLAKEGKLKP
BJeLR viability – kills HRASV12-expressing BJeLR cells; BJeLR (HRASV12) viability, CellTiter-Glo ATP luminescence, 48 h; inhibition, % (no concentration beside the values); 300,000 tested, 0.17% active; in the data active = inhibition above about 50%
CCHFV vOTU inh – blocks the CCHF virus ovarian tumor domain protease; CCHFV vOTU protease, Pep-AMC fluorescence; 370,000 tested, 0.55% active; inhibition, % at 11.5 µM; in the data active = inhibition above about 30%; also: 0% = vehicle wells with enzyme and 100% = no enzyme wells
The depositor's hits bear a star; . = no result shown.

SMILES	SARS 3CLpro inh	MazEF act	VHR inh abs	BJeLR viability	CCHFV vOTU inh
CC1=NN(c2nc(-c3ccc(C)cc3)cs2)C(=O)C1N=Nc1cccc(C)c1 (stereo not drawn)	9	3	1	24	-5
COC(=O)c1[nH]c2c(c1C)C(=O)CC(c1cc(OC)c(OC)c(OC)c1)C2 (stereo not drawn)	-2	3	52*	-1	6
CCOC(=O)c1c(P(=O)(N2CCOCC2)N2CCOCC2)noc1N	2	7	53*	2	7
CCn1c(SCC(=O)NN=Cc2ccc(C(=O)O)cc2)nc2ccccc21	.	.	.	.	-2
CCN(CC(=O)Nc1ccc(C(=O)OC)cc1)C1CCCCC1	4	157*	30	5	-9
COc1cc(/C=C(\C#N)C(=O)NC2CCCCC2C)ccc1OS(=O)(=O)c1ccc(C)cc1 (stereo not drawn)	6	1	23	84*	5
CCOC(=O)c1ccc(NC(=O)CSc2nnc(-c3cccc(C)c3)n2C)cc1	.	.	.	.	3
CCn1c(C)cc(/C=C2\NC(=O)N(CC(=O)Nc3cccc(C)c3)C2=O)c1C	-3	6	13	4	28
COC(=O)[C@]12C[C@H](CC(=O)N3CCCCC3)C(=O)N(CCc3ccc(OC)c(OC)c3)C1=C[C@H](C(C)(C)C)O[C@@H]2C	.	.	.	.	7
Cc1ccc(C)c2c1cc(C)c1nnc(SCC(=O)N3CCCc4ccccc43)n12	2	1	60*	2	-3
N#C/C(=C\c1cn(-c2ccccc2)nc1-c1cc2ccccc2o1)c1nc2ccccc2[nH]1	2	741*	17	17	-17
O=C(N/N=C/c1c(O)ccc2ccccc12)c1cccc(C(F)(F)F)c1	3	75*	8	40	8
CCOc1ccc(NC(=O)NCC2CCN(Cc3ccc(F)cc3)CC2)cc1	-2	6	57*	-4	-7
OC(c1ccccc1)(c1ccccc1)C1CCN(CCCOc2ccc(Br)cc2)CC1	.	.	.	.	7
O=C(/C=C/c1ccccc1)NC(=O)c1ccccc1O	6	9	17	3	23
COc1ccc(C(=O)c2no[n+]([O-])c2C(=O)c2ccc(OC)cc2)cc1	1	-2	10	-8	8
O=C(Nc1cccc2ncccc12)c1ccc(Cl)cc1	5	110*	-8	2	2
COc1ccc(NC(=S)N(CCc2c(C)[nH]c3ccc(C)cc23)Cc2ccco2)cc1	3	1	4	2	4
CCCC(=O)Oc1ccc(C2NC(=O)c3ccccc3O2)cc1OC (stereo not drawn)	-3	4	60*	-5	-7
CCCCCc1c2c(cc(O)c1C(=O)O)OC(=O)c1cc(C(=O)CCCC)c(OC)cc1O2	.	-3	.	.	23
O=C(N[C@@H](Cc1ccccc1)C(=O)N1CCC2CCN(S(=O)(=O)c3ccccc3)CC21)[C@@H]1CCCN1 (stereo partly drawn)	.	.	.	.	2
O=[N+]([O-])c1ccc(Nc2c3ccccc3nc3ccccc23)cc1	2	17	-25	0	-42
Cc1cccn2c(=O)c3cc(C(=O)NCc4ccc(F)cc4)c(=N)n(CC4CCCO4)c3nc12 (stereo not drawn)	-5	12	56*	-4	-238
O=Cc1ccc(-c2ccccc2C(=O)O)o1	-2	13	-10	-1	12
CCn1c(NC(=O)c2cccc(Cn3cc(Cl)cn3)c2)nc2ccccc21	0	10	51*	16	25
SMILES	SARS 3CLpro inh	MazEF act	VHR inh abs	BJeLR viability	CCHFV vOTU inh
NCCNC(=O)c1c(NC(=O)c2ccccc2)sc2c1CCCC2	-1	17	54*	8	7
O=C(NNC(=O)c1cc2cc(Br)ccc2oc1=O)c1ccc(O)cc1O	1	9	60*	-1	-4
c1ccc(-c2ccc3c(c2)NCCN3)cc1	0	-10	52*	-23	-26
CC(=O)N1CCN(Cc2nc3cc(NC(=O)c4ccc(F)cc4)ccc3n2C)CC1	3	-12	57*	9	0
CCOc1cc(NC(=S)NCC(C)C)c(OCC)cc1NC(=O)c1ccco1	2	7	51*	-1	9
CCOC(=O)N1CCC(NC(=O)CN2C(=O)CSc3nc(C)cc(C)c32)CC1	0	.	12	6	-1
CN(C)c1ccc(NC(=O)c2ccc(N3CCOCC3)nc2)cc1	-1	-9	52*	-11	-1
CCCCCCn1c(=O)[nH]c2nc3cc(N)ccc3nc2c1=O	-7	364*	26	-14	16
Cc1onc(-c2ccccc2Cl)c1C(=O)N1CCC(C(N)=O)CC1	-1	-17	11	-14	21
CC(C)N1C(=O)CC(Nc2cccc3cccc(N)c23)C1=O (stereo not drawn)	1	4	8	.	12
CCN1CCN(c2ccc(S(=O)(=O)N3CCCCC3)cc2NC(=O)c2ccc(F)cc2)CC1	-2	8	-2	16	-5
Cc1ccccc1S(=O)(=O)Cc1ccc(C(=O)NCc2ccccc2)o1	0	6	57*	4	6

High-throughput results from PubChem.
